What all share (experiment): NCI-60 one-dose screen, 48 h (100 = growth as untreated, 0 = no growth, -100 = all killed)
For one experiment, the system named is OVCAR-8 ovarian. The conditions noted are these: 10 µM unless noted.
Another experiment concerns OVCAR-5 ovarian. The conditions noted are these: 10 µM unless noted.
The next experiment has as its system OVCAR-4 ovarian. The conditions noted are these: 10 µM unless noted.
In another experiment the test system is IGROV1 ovarian. The conditions noted are these: 10 µM unless noted.
Another experiment concerns OVCAR-3 ovarian. The conditions noted are these: 10 µM unless noted.
A further experiment relates to HS 578T breast. As to conditions: 10 µM unless noted.
The test system of a further experiment is NCI/ADR-RES ovarian. As to conditions: 10 µM unless noted.
The test system of the next experiment is T-47D breast. The conditions noted are these: 10 µM unless noted.
Another experiment deals with BT-549 breast. The conditions noted are these: 10 µM unless noted.
Another experiment relates to MDA-MB-435 melanoma. The conditions noted are these: 10 µM unless noted.
The test system of the next experiment is SW-620 colon. As to conditions: 10 µM unless noted.
The test system of another experiment is MCF7 breast. As to conditions: 10 µM.
The test system of a further experiment is HCT-116 colon. The conditions noted are these: 10 µM unless noted.
Another experiment concerns HCC-2998 colon. The conditions noted are these: 10 µM unless noted.
In another experiment the test system is KM12 colon. As to conditions: 10 µM unless noted.

Structures are written as SMILES. Compounds without any hit were thinned out: in the full panel of roughly 83,000, 20% have a hit.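 Growth was measured after 48 h exposure to one concentration of compound in 96-well plates. Values under 10 count as active.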 A number with no mark means an inactive call. The source made the active and inactive calls.

On to `CCCCN1CCN(c2ccc3nc(-c4ccc5nc(-c6ccc(OCC)cc6)[nH]c5c4)[nH]c3c2)CC1`, for which the growth in the experiment on OVCAR-8 ovarian is 70.1%; in the experiment with OVCAR-5 ovarian, 135%; in the experiment on OVCAR-4 ovarian, 55.2%; with IGROV1 ovarian it was 71.9%; with OVCAR-3 ovarian, -18% (active); in the experiment on HS 578T breast, 74.4%. For the same molecule, the growth was 87.8% in the experiment with NCI/ADR-RES ovarian; 59.7% in the experiment with T-47D breast; 83.9% in the experiment with BT-549 breast; 55.1% in the experiment on MDA-MB-435 melanoma; 8.61% (active) in the experiment with SW-620 colon; 1.77% (active) in the experiment with MCF7 breast. Also, the growth in the experiment with HCT-116 colon was 21.1%; in the experiment with HCC-2998 colon, 90.3%; in the experiment on KM12 colon it was 49.1%.

`Clc1ccc(Oc2ccc(Nc3ncnc4onc(-c5ccccc5)c34)cc2)c(Cl)c1`: the growth with OVCAR-8 ovarian was 97.7%; with OVCAR-5 ovarian it was 101%; in the experiment on OVCAR-4 ovarian it was 81.5%; with IGROV1 ovarian, 94.5%; in the experiment with OVCAR-3 ovarian, 109%; with HS 578T breast, 99.5%. For the same molecule, the growth in the experiment with NCI/ADR-RES ovarian was 96.8%; with T-47D breast it was 83.5%; with BT-549 breast, 90.2%; in the experiment on MDA-MB-435 melanoma, 103%; in the experiment on SW-620 colon, 99.5%; with MCF7 breast it was 80.6%. The growth in the experiment with HCT-116 colon is 85.4%; with HCC-2998 colon, 103%; in the experiment with KM12 colon, 103%.

In the case of `O=C(CN1C=NC2C(N3CCOCC3)=NC=NC21)c1ccc(Br)cc1` (stereo not given), the growth in the experiment on OVCAR-8 ovarian is 100%; with OVCAR-5 ovarian, 99%; in the experiment with OVCAR-4 ovarian it was 97%; in the experiment with IGROV1 ovarian, 95.6%; in the experiment on OVCAR-3 ovarian, 108%; in the experiment on HS 578T breast it was 102%. For the same molecule, the growth with NCI/ADR-RES ovarian is 103%; in the experiment with T-47D breast it was 101%; in the experiment with BT-549 breast it was 103%; in the experiment with MDA-MB-435 melanoma, 101%; with SW-620 colon it was 100%; in the experiment on MCF7 breast it was 99.1%. Also, the growth in the experiment on HCT-116 colon is 103%; in the experiment with HCC-2998 colon, 111%; with KM12 colon it was 107%.

For the origin of these results see PubChem BioAssay (NCI).
